EZH2 inh: EZH2/PRC2 methyltransferase inhibitors, primary screen, biochemical, DELFIA time-resolved fluorescence, single point | PRC2 H3K27 methylation, DELFIA TRF, 1 h | Histone-lysine N-methyltransferase EZH2 (Homo sapiens), Q15910 | 57,000 tested, 0.35% active | AID 651548, 2012 | inhibition, % at 12.5 µM;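 active = mean inhibition of replicates at least 50% and every single replicate also reaching 50%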;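 note: dimethyl H3K27 on biotinylated H3 21-44 peptide detected by antibody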
Target sequence (Q15910 whole entry, looked up): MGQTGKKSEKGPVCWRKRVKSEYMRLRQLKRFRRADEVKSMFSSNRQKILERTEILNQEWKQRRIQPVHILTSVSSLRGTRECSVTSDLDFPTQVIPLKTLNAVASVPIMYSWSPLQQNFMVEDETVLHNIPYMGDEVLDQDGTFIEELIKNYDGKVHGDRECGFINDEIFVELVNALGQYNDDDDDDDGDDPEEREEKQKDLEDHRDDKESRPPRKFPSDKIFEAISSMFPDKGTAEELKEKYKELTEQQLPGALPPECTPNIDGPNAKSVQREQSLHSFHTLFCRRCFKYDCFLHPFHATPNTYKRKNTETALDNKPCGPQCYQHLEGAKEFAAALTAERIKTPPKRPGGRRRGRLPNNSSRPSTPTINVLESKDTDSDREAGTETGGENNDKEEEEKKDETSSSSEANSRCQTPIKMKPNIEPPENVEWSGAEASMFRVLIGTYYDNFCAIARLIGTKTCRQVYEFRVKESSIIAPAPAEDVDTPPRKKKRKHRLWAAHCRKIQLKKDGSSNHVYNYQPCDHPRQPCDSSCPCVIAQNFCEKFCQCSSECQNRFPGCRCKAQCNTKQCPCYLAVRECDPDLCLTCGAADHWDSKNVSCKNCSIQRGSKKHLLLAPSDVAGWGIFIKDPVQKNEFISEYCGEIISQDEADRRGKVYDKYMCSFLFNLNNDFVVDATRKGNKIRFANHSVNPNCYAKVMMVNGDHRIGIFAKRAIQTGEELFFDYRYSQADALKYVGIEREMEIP
Hits are given with their value. Only a selection was taken, and hits are over-represented in it overall.

What do the screens show for `C[C@@H]1CN([C@@H](C)CO)S(=O)(=O)c2ccc(-c3ccccc3)cc2O[C@H]1CN(C)CC1CC1`?
EZH2 inh: inactive

Results for CC(=O)N(C)C[C@H]1Oc2cc(C#CC3(O)CCCC3)ccc2S(=O)(=O)N([C@@H](C)CO)C[C@@H]1C ?
EZH2 inh: inactive

Results for C[C@H]1CN([C@@H](C)CO)S(=O)(=O)c2ccc(C#Cc3cccnc3)cc2O[C@@H]1CN(C)C(=O)CN(C)C ?
EZH2 inh: inactive

Results for COC(=O)c1ccccc1NC(=O)CCSc1ccc(C)cc1 ?
EZH2 inh: 54

How did CC(=O)c1ccccc1OCC(O)Cn1cnc2ccccc21 (centres undefined) do in these assays?
EZH2 inh: inactive

How did CC1(CO)C=Cc2c(cc(O)c3c(=O)c(-c4ccc(O)cc4)coc23)O1 (centres undefined) do in these assays?
EZH2 inh: 65

What do the screens show for `C[C@H](CO)N1C[C@H](C)[C@H](CN(C)C(=O)CC2CC2)Oc2cc(C3=CCCC3)ccc2S1(=O)=O`?
EZH2 inh: 55

How did CC(C)CC#Cc1ccc2c(c1)O[C@@H](CN(C)Cc1ccc(F)cc1)[C@H](C)CN([C@H](C)CO)S2(=O)=O do in these assays?
EZH2 inh: inactive

What do the screens show for `CO[C@@H]1CN(C)C(=O)c2ccc(NC(=O)Cc3ccccc3)cc2OC[C@@H](C)N(C(=O)c2ccccc2F)C[C@H]1C`?
EZH2 inh: inactive

What do the screens show for `N#Cc1c(C(F)(F)F)cc(-c2cccs2)nc1SCC(=O)Nc1c(F)cccc1F`?
EZH2 inh: inactive

Results for O=C(CSc1nc2ccccc2[nH]1)Nc1ccc(Cl)c(Br)c1 ?
EZH2 inh: 54.3

How did N#Cc1c(C(F)(F)F)cc(-c2cccs2)nc1SCC(O)COc1ccc(Cl)cc1 (centres undefined) do in these assays?
EZH2 inh: inactive

Results for CO[C@@H]1CN(C)C(=O)c2ccc(NS(=O)(=O)c3cccc(F)c3)cc2OC[C@@H](C)N(Cc2cc(F)ccc2F)C[C@@H]1C ?
EZH2 inh: inactive

How did COc1ccc(C)cc1NC(=O)CN1C(=O)c2cccc3cccc1c23 do in these assays?
EZH2 inh: inactive

Results for COc1ccccc1CNC(=O)C[C@H]1C[C@H]2c3cc(NC(=O)Nc4ccccc4F)ccc3O[C@H]2[C@@H](CO)O1 ?
EZH2 inh: inactive

What do the screens show for `COc1ccc(-c2cc(-c3cccs3)nc(SC(C(=O)O)c3ccccc3)c2C#N)cc1` (centres undefined)?
EZH2 inh: 72

How did C[C@@H]1CN([C@H](C)CO)C(=O)c2cccc(NC(=O)c3cnccn3)c2O[C@H]1CN(C)C(=O)Nc1ccc(C(F)(F)F)cc1 do in these assays?
EZH2 inh: inactive

Results for COC(=O)[C@@H](O)[C@H]1[C@@]2(C)C[C@]3(O)C4[C@@H](O[C@]56CC(=O)O[C@@H](c7ccoc7)[C@@]5(C)CCC([C@]46O)[C@]13C)[C@H]2O (some centres undefined) ?
EZH2 inh: 100

How did Cc1ccc(S(=O)(=O)NC(C)C(=O)Nc2cccc(C(F)(F)F)c2)cc1 (centres undefined) do in these assays?
EZH2 inh: inactive

Results for CC1OC(Oc2cc(O)c3c(=O)cc(-c4ccc(O)cc4)oc3c2C2OC(CO)C(O)C(O)C2O)C(O)C(O)C1O (centres undefined) ?
EZH2 inh: inactive

How did O=C(N/N=C/c1cc2c(cc1Br)OCO2)c1ccccc1O do in these assays?
EZH2 inh: inactive

Results for CC(C)NC(=O)N(C)C[C@@H]1Oc2ccc(NS(=O)(=O)c3ccc(F)cc3)cc2C(=O)N([C@@H](C)CO)C[C@@H]1C ?
EZH2 inh: inactive

What do the screens show for `CC12CC(c3ccoc3)OC(=O)C1CCC1(C)C2C2OC(=O)C1(O)C1OC21` (centres undefined)?
EZH2 inh: inactive

How did Cc1ccccc1S(=O)(=O)N(C)C[C@@H]1OCc2cnnn2CCCC(=O)N([C@H](C)CO)C[C@@H]1C do in these assays?
EZH2 inh: inactive

What do the screens show for `CC(C)(C)[S@@](=O)N1Cc2cc(C(=O)NCc3ccncc3)nc(-c3cccc(-c4ccc(C#N)cc4)c3)c2[C@H]1CCO`?
EZH2 inh: inactive

How did CCC1(C)Cc2ccccc2-c2nc3[nH]nc(SCC(=O)Nc4ccc(OC)c(Cl)c4)n3c(=O)c21 (centres undefined) do in these assays?
EZH2 inh: 60

What do the screens show for `CCCN(C)C[C@@H]1Oc2cc(C#CC3CCCCC3)ccc2S(=O)(=O)N([C@H](C)CO)C[C@@H]1C`?
EZH2 inh: inactive

How did CO[C@@H]1CN(C)C(=O)c2ccc(NS(=O)(=O)c3cccc(F)c3)cc2OC[C@@H](C)N(Cc2cc(F)ccc2F)C[C@H]1C do in these assays?
EZH2 inh: inactive

How did C[C@@H]1CN([C@H](C)CO)C(=O)c2cc(NS(=O)(=O)c3ccccc3)ccc2O[C@@H]1CN(C)C(=O)Nc1ccccc1 do in these assays?
EZH2 inh: inactive

What do the screens show for `C/C=C1\[C@H](O[C@@H]2O[C@H](CO)[C@@H](O)[C@H](O)[C@H]2O)OC=C(C(=O)OC)[C@H]1CC(=O)OC`?
EZH2 inh: inactive

What do the screens show for `COc1ccc(NC(=O)CSc2nc3ccccc3[nH]2)cc1Cl`?
EZH2 inh: inactive

How did COCc1cc(O)c(O)c(O)c1-c1c(COC)cc(O)c(O)c1O do in these assays?
EZH2 inh: 88

What do the screens show for `CC(C)CC#Cc1ccc2c(c1)O[C@H](CN(C)Cc1ccc(C(=O)O)cc1)[C@@H](C)CN([C@H](C)CO)S2(=O)=O`?
EZH2 inh: 70

Results for COc1cc(O)c(OC)c2c1C(=O)CC(c1ccccc1)O2 (centres undefined) ?
EZH2 inh: 76.7

Results for CC(C)(C)[S@](=O)N1Cc2cc(C(=O)NCCc3ccncc3)nc(-c3cccc(-c4cccc(C#N)c4)c3)c2[C@@H]1CCO ?
EZH2 inh: inactive

Results for CNC[C@@H]1Oc2ccc(N(C)C)cc2CC(=O)N([C@H](C)CO)C[C@@H]1C ?
EZH2 inh: inactive

How did C[C@H]1CN([C@@H](C)CO)S(=O)(=O)c2ccc(-c3ccccc3)cc2O[C@H]1CN(C)S(C)(=O)=O do in these assays?
EZH2 inh: inactive

How did Cc1ccc(NC(=O)CSc2nnnn2-c2cccc(C(=O)O)c2)cc1C do in these assays?
EZH2 inh: inactive

Results for COC(=O)c1ccc(NC(=O)CN(c2ccc3c(c2)OCCO3)S(C)(=O)=O)cc1 ?
EZH2 inh: inactive

Results for COc1ccc(/C=C/c2cc(O)cc(O[C@@H]3O[C@H](CO)[C@@H](O)[C@H](O)[C@H]3O)c2)cc1 ?
EZH2 inh: inactive

Results for C[C@@H]1CN([C@H](C)CO)C(=O)Cc2cc(NC(=O)Cc3cn(C)c4ccccc34)ccc2O[C@H]1CN(C)Cc1ccncc1 ?
EZH2 inh: inactive

What do the screens show for `C/C=C1\C(O[C@@H]2O[C@H](CO)[C@@H](O)[C@H](O)[C@H]2O)OC=C(C(=O)OC)C1CC(=O)OC[C@H]1O[C@@H](OCCc2ccc(O)cc2)[C@H](OC(=O)CC2C(C(=O)OC)=COC(O[C@@H]3O[C@H](CO)[C@@H](O)[C@H](O)[C@H]3O)/C2=C\C)[C@@H](O)[C@@H]1O` (some centres undefined)?
EZH2 inh: inactive

Bioassay records from PubChem.
